About 83,000 compounds went through this panel and 20% of them were active in at least one assay; those are over-represented in the sample as a whole.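 Percent growth is the endpoint: 0 to 100 indicates growth inhibition (40 means 60% inhibition), 0 means no net growth, and negative values indicate cell death.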 The source made the active and inactive calls. The calls were made as follows: active = growth percent below 10; inactive = the rest. *1 amine or outer side, *2 acyl side, *3 side chain or, on linkers, in order; H or OH if unused. Where a SMILES comes first, the peptide text is derived from it. Bridges are numbered along the chain shown (N, C = ends). Roman numbers before positions name the chains, in order. [ ]: non-standard residue; d: D form. Actinocin(1to9) = Cc1c2oc3c(C)ccc(C(=O)[*:2])c3nc-2c(C(=O)[*:1])c(N)c1=O; NMeV = CN[CH](C(=O)O)C(C)C; Sar = CNCC(=O)O
Key:
Test in all cases: NCI-60 one-dose screen, 48 h (100 = growth as untreated, 0 = no growth, -100 = all killed)
[1] = system: HCT-15 colon; conditions: 10 µM unless noted
[2] = system: HT29 colon; conditions: 10 µM unless noted
[3] = system: SNB-75 CNS; conditions: 10 µM unless noted
[4] = system: SNB-19 CNS; conditions: 10 µM unless noted
[5] = system: U251 CNS; conditions: 10 µM unless noted
[6] = system: PC-3 prostate; conditions: 10 µM unless noted
[7] = system: UACC-62 melanoma; conditions: 10 µM unless noted
[8] = system: SK-MEL-2 melanoma; conditions: 10 µM unless noted
[9] = system: EKVX NSCLC; conditions: 10 µM unless noted
[10] = system: SN12C renal; conditions: 10 µM unless noted
[11] = system: UO-31 renal; conditions: 10 µM unless noted
[12] = system: TK-10 renal; conditions: 10 µM unless noted
[13] = system: CAKI-1 renal; conditions: 10 µM unless noted
[14] = system: CCRF-CEM leukemia; conditions: 10 µM unless noted
[15] = system: MOLT-4 leukemia; conditions: 10 µM unless noted
[16] = system: SK-MEL-5 melanoma; conditions: 10 µM unless noted
[17] = system: LOX IMVI melanoma; conditions: 10 µM
[18] = system: SK-MEL-28 melanoma; conditions: 10 µM unless noted
[19] = system: A498 renal; conditions: 10 µM unless noted
[20] = system: ACHN renal; conditions: 10 µM unless noted

Measured: growth

CCC(C)C1NC(=O)C(NC(=O)c2c3nc4c(C(=O)NC5C(=O)NC(C(C)CC)C(=O)N6CCCC6C(=O)N(C)CC(=O)N(C)C(C(C)C)C(=O)OC5C)ccc(C)c4oc-3c(C)c(=O)c2N)C(C)OC(=O)C(C(C)C)N(C)C(=O)CN(C)C(=O)C2CCCN2C1=O (stereo not given) (I: TIP[Sar][NMeV] / II: TIP[Sar][NMeV]; ester I:1-I:C, II:1-II:C; linker I:N-II:N via Actinocin(1to9); configuration not given here)
inactive: [10] 15.4%
active: [1] 2.48% | [2] 0.216% | [3] -87.2% | [4] 4.27% | [5] 1.81% | [6] -3.84% | [7] -67.8% | [8] -43.2% | [9] 8.25% | [11] -15.6% | [12] 3.49% | [13] -13.1% | [14] -5.99% | [15] -0.501%

CCCCCCCCCCCCN1C(C)=CS/C1=C\C=C\c1scc(C)[n+]1CCCCCCCCCCCC
inactive: [1] 56.6% | [2] 11% | [3] 34.3% | [4] 40.2% | [17] 25.9% | [18] 47.2% | [10] 18.2% | [11] 62.6% | [12] 11.9% | [13] 27.5% | [14] 20% | [15] 11.1%
active: [6] 3.86% | [16] -83.9% | [7] 5.41%

CCc1oc2ccccc2c1C(=O)c1cc(Br)c(O)c(Br)c1
inactive: [1] 62.5% | [2] 89.3% | [3] 53.7% | [4] 78.4% | [6] 65.5% | [16] 46.1% | [7] 38.9% | [18] 63.9% | [8] 59.6% | [9] 73.6% | [11] 84.3% | [12] 125% | [13] 63.6% | [19] 67.2% | [14] 41.8% | [15] 83.9%

C[C@@]1(CO)[C@H](O)CC[C@@]2(C)[C@H]1CC[C@H]1C[C@@H]3C[C@@]12CC[C@@]3(O)COC(=O)CN
active: [16] -43.8%
inactive: [1] 54% | [2] 38.7% | [3] 57.3% | [4] 59.6% | [5] 44.3% | [7] 26.3% | [17] 29% | [8] 102% | [9] 74.2% | [10] 61.6% | [11] 22.7% | [12] 85.3% | [20] 14.6% | [13] 17% | [14] 32.8% | [15] 28.2%

O=C1C=C(Cl)C(=O)c2ccccc21
inactive: [1] 98.9% | [2] 119% | [3] 71.4% | [4] 97.4% | [6] 81.7% | [7] 98.2% | [18] 116% | [10] 101% | [11] 60.8% | [12] 152% | [20] 38% | [13] 90.6% | [19] 118% | [15] 37.4%

N#C/C(=N\Nc1ccc(Cl)cc1)C(=O)C1CC1
active: [16] 0.976%
inactive: [1] 53.9% | [2] 67.6% | [3] 56.5% | [5] 40.5% | [6] 54.3% | [7] 32.1% | [17] 67.2% | [18] 53.9% | [8] 11.8% | [9] 32.2% | [10] 41.4% | [12] 52.9% | [20] 69.1% | [13] 49.1% | [19] 43.4% | [14] 64.3% | [15] 79.8%

CC(C)c1ccc(Nc2n[nH]c(=S)s2)cc1
inactive: [1] 99.8% | [2] 76.1% | [3] 92.3% | [4] 99.1% | [16] 101% | [17] 101% | [18] 112% | [8] 111% | [11] 83.7% | [12] 93.1% | [20] 106% | [13] 114% | [19] 94.6% | [15] 97.6%

COC1CC(C)C(OC)c2cc(O)cc(c2O)NC(=O)/C(C)=C/C=C\C(C)C(OC(N)=O)/C(C)=C\C(C)C1OC (stereo not given)
active: [1] 5.82% | [2] 5.88% | [16] -10.9% | [7] -27.6% | [17] 5.8% | [11] -70.9% | [14] -30.7% | [15] -23.4%
inactive: [3] 47.8% | [4] 37.8% | [5] 43.9% | [8] 39.4% | [10] 30.3% | [12] 68% | [20] 28.5% | [13] 54.2%

CCN(CC)CC(O)c1cc(-c2ccc(Cl)cc2)nc2cc(Cl)ccc12 (stereo not given)
active: [2] -50.1% | [5] 8.59% | [16] -95.6% | [18] -56.6% | [20] 7.25% | [13] -16.5% | [14] 3.88% | [15] -18.3%
inactive: [1] 25.1% | [3] 38.3% | [4] 56.8% | [17] 11% | [8] 22.7% | [9] 60.5% | [10] 29.6% | [11] 35.2% | [12] 20.6% | [19] 64.6%

O=C(OC12CC3CC(CC(C3)C1)C2)c1ccc(NCc2cc(O)ccc2O)cc1
active: [1] -41.9% | [2] -19% | [3] -39.5% | [4] 5.17% | [5] -64.5% | [16] -95.9% | [7] -73.4% | [17] -68.7% | [8] -19.9% | [9] -67.9% | [10] -3.25% | [11] -100% | [12] -95.9% | [20] -89.7% | [13] -92.5% | [14] -23.7% | [15] -19.5%

CCCCCCCCCCCC[S+](C)CC(=O)[O-] (stereo not given)
inactive: [1] 84.6% | [2] 44.7% | [3] 29.7% | [5] 43.7% | [6] 25% | [7] 31.8% | [17] 32.9% | [18] 62.9% | [8] 51.7% | [9] 22.2% | [10] 13.7% | [12] 20.6% | [20] 61.4% | [13] 38.7% | [19] 95.4% | [14] 11.9% | [15] 32.9%
active: [16] -62.3%

CCCCCC/C=C1\CCC(CN2CCCC2)C1=O (stereo not given)
inactive: [1] 77.1% | [2] 120% | [3] 90.9% | [4] 92.6% | [6] 89.7% | [16] 96.9% | [7] 99.2% | [17] 59.8% | [18] 114% | [8] 114% | [9] 113% | [10] 103% | [11] 90.4% | [12] 124% | [20] 114% | [13] 102% | [19] 94.1% | [14] 33.1% | [15] 60.2%

CC(C)N=C(N)/N=C(\N)Nc1ccc2ccc3ccccc3c2c1
active: [1] -91.5% | [2] -84.4% | [3] -20.7% | [4] -92.6% | [5] -67.9% | [16] -98.1% | [7] -75.6% | [18] -78.2% | [8] -81.8% | [9] -91.2% | [10] -84.6% | [11] -58.4% | [12] -89.6% | [20] -89.2% | [13] -81.1% | [19] -73.7% | [15] -3.58%
inactive: [14] 12.3%

Cc1cccc2c(N)c3ccccc3nc12
active: [1] -8.39% | [2] -7.57% | [3] 2.93% | [5] -17.6% | [16] -77.2% | [17] -57.3% | [18] -41.1% | [9] 1.94% | [10] -9.63% | [11] -53.9% | [12] -5.29% | [20] -18.6% | [13] -21.9% | [19] -46.5% | [15] 2.71%
inactive: [4] 27.5%

COc1cc(OC)c(/C=C/c2c3ccccc3cc[n+]2C)c(OC)c1
inactive: [1] 97.9% | [3] 12.3% | [4] 35.8% | [6] 19.2% | [7] 15.7% | [18] 30.1% | [10] 14.2% | [11] 75.5% | [12] 42.1% | [20] 71.5% | [13] 67.8% | [19] 36.6% | [14] 18.2% | [15] 14.7%
active: [2] 1.89% | [16] -14% | [17] -39.1%

O=C(CCl)N(c1ccccc1)c1ccccc1
inactive: [1] 105% | [2] 114% | [3] 105% | [5] 98.1% | [6] 91.4% | [16] 99.8% | [18] 110% | [8] 97.7% | [9] 111% | [10] 99.6% | [11] 86.7% | [12] 105% | [20] 109% | [13] 105% | [19] 105% | [15] 102%
active: [17] -36%

COc1ccc(C(Cn2ccnc2)Sc2ccc(Cl)c(Cl)c2)cc1 (stereo not given)
inactive: [1] 79.7% | [2] 59.6% | [3] 89.2% | [4] 98.6% | [6] 63.1% | [16] 66.5% | [7] 77.6% | [17] 84.4% | [18] 85.3% | [8] 104% | [11] 45.2% | [12] 96.7% | [20] 83.4% | [13] 62.3% | [19] 67.8% | [14] 79.3% | [15] 64.1%

Cc1cc2nc(CC(=O)c3ccncc3)c(=O)[nH]c2cc1C
inactive: [1] 94.6% | [2] 105% | [3] 86.2% | [5] 77.2% | [6] 95.6% | [16] 98.1% | [7] 88.9% | [17] 106% | [18] 109% | [8] 115% | [9] 56.1% | [10] 84.7% | [12] 107% | [20] 93.6% | [13] 82.9% | [19] 98.4% | [14] 93.6% | [15] 104%
